# Test results reported in PubChem BioAssay (NCI).
# This is part of a sample that, as a whole, favours compounds with a hit. Of some 83,000 tested, about 20% had one in any assay.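 Percent growth is the endpoint: 0 to 100 indicates growth inhibition (40 means 60% inhibition), 0 means no net growth, and negative values indicate cell death.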 A number with no mark means an inactive call. The source made the active and inactive calls. How the source made its calls: active means growth percent below 10; inactive means the rest.
# Experiments:
# Assay in all cases: NCI-60 one-dose screen, 48 h (100 = growth as untreated, 0 = no growth, -100 = all killed)
# Conditions in all cases: 10 µM unless noted
# T-47D breast = system: T-47D breast
# BT-549 breast = system: BT-549 breast
# MDA-MB-435 melanoma = system: MDA-MB-435 melanoma
# SW-620 colon = system: SW-620 colon
# MCF7 breast = system: MCF7 breast
# HCT-116 colon = system: HCT-116 colon
# HCC-2998 colon = system: HCC-2998 colon
# KM12 colon = system: KM12 colon
SMILES,growth (T-47D breast),growth (BT-549 breast),growth (MDA-MB-435 melanoma),growth (SW-620 colon),growth (MCF7 breast),growth (HCT-116 colon),growth (HCC-2998 colon),growth (KM12 colon)
CCc1cccc2c3c(sc12)C(c1ccc(Cl)cc1)C(C#N)=C(/N=C/c1ccc(Cl)cc1)O3 (configuration not stated),25.7%,51.7%,-58.4% (active),29.3%,15.8%,22.2%,7.72% (active),13.2%
Nc1nc(N)c2c(n1)NC(c1ccc(Cl)cc1)CC(c1ccc(Nc3nc(NCCO)nc(N4CCOCC4)n3)cc1)=N2 (configuration not stated),74.8%,71%,81.7%,79.4%,41.9%,57.3%,108%,65.3%
Cc1ccc(-c2nn(-c3ccccc3)cc2/C=C/C(=O)c2ccc(NC(=O)CCCCCCC(=O)NO)cc2)cc1,58.5%,108%,67.9%,75.1%,71.4%,33.6%,83.1%,78.2%
CC1(C)CC[C@]2(CN)CC[C@]3(C)C(=CC[C@@H]4[C@@]5(C)CCCNC(C)(C)[C@@H]5CC[C@]43C)[C@H]2C1,78.3%,101%,97.3%,102%,85.7%,90.6%,45.9%,101%
O=S(=O)(Nc1cccc2ccccc12)c1ccc(-c2cnc(C3CC3)o2)cc1,62.4%,21.3%,-39.9% (active),24.6%,22%,12.4%,21.3%,10.7%
C[C@@H]1C[C@H]2C(=O)O[C@@H](C)C(NC(=O)[C@H](Cc3cc(F)cc(F)c3)NC(=O)Nc3ccc(Cl)cc3F)C(=O)N3CCC[C@H]3C(=O)N3CCCC[C@H]3C(=O)N[C@@H](CO)C(=O)N2C1 (some centres not stated),34.4%,35.3%,19.5%,39.9%,16.1%,9.85% (active),26%,42%
O=C(CCn1cc[n+](CC(=O)c2ccc(-c3ccccc3)cc2)c1)Nc1cccc2cccnc12,42.4%,57.2%,87.2%,85.8%,58%,84.5%,68.4%,42.9%
CC(c1ccccc1)N1CSc2nc3ncncc3n2C1 (configuration not stated),34%,59%,23.5%,41.1%,5.38% (active),19.2%,23.8%,21.8%
C=C1CC[C@@H]2[C@](C)(CO)[C@H](O)CC[C@@]2(C)[C@@H]1C/C(O)=C1\CCOC1=O,96.6%,109%,94.6%,94.9%,77%,95.4%,104%,111%
CN(C)CCNC(=O)c1ccc(-c2nc3ccc4[nH]ncc4c3c3c2CCC3)cc1,32.8%,-19.5% (active),22.2%,3.38% (active),1.36% (active),2.43% (active),2.85% (active),4.08% (active)
CNC(=O)c1cc(N2CCc3cc(NC(=O)Nc4ccc(Cl)c(C(F)(F)F)c4)ccc32)ccn1,49.2%,72.3%,53.3%,88.2%,29.8%,39.4%,53.7%,17%
CCCCCCCn1cc2c(N[C@H](C)c3ccccc3)ncnc2n1,99.7%,102%,103%,117%,90.3%,104%,116%,100%
CCOC(=O)c1c(NC(=O)c2ccccc2C(F)(F)F)sc2c1CCC(=O)C2,15%,11.1%,72.6%,14.9%,78.5%,11%,65.2%,7.7% (active)
CC1(C)NCCC[C@]2(C)[C@H]3C/C(=N\O)C4[C@@H]5C[C@@](C)(CO)CC[C@]5(C)CC[C@@]4(C)[C@]3(C)CC[C@@H]12 (some centres not stated),85.3%,97.6%,111%,103%,86.9%,86.3%,105%,104%
Oc1cccc2ccc(-c3nnc(SCc4ccc(O)c5ncccc45)o3)nc12,16%,15.9%,12%,19.2%,4.96% (active),5.66% (active),27.6%,8.28% (active)
COc1cc2nc(Cl)nc(Nc3cccc(C4=Nc5c(N)nc(N)nc5NC(c5ccccc5)C4)c3)c2cc1OC (configuration not stated),67.5%,81.6%,101%,85.4%,70.5%,74.6%,94.3%,78.3%
COc1ccc(NC(=O)Nc2ccc3c(ccn3C(=O)c3cccc(F)c3)c2)cc1,75.9%,76.2%,74.9%,60.2%,60.4%,45.8%,86.8%,53%
COc1cc(OC)c(S(N)(=O)=O)cc1C(=O)/C=C/c1ccc(Cl)cc1,26.1%,1.01% (active),16.7%,-39.9% (active),5.69% (active),7.77% (active),1.39% (active),1.9% (active)
O=c1c2ccccc2nc(COc2ccccc2)n1NS(=O)(=O)c1ccc(Cl)cc1,74.8%,106%,5.47% (active),64.1%,41.9%,83.6%,77.6%,55.2%
Cc1ccc(CSc2nc(-c3ccc(Cl)cc3)c(C#N)c(N3CCOCC3)n2)cc1,79%,115%,94.8%,96%,88.6%,90%,104%,96.5%
Cc1cc(C)cc(C(=O)Nc2cccc(C#Cc3cccc4[nH]nc(N)c34)c2)c1,39.4%,115%,2.35% (active),38.6%,38.1%,43.2%,57.7%,12.6%
COc1ccccc1-n1cc(C#N)c(N)c1C(=O)c1ccc(Br)cc1,60%,88.9%,3.09% (active),38.7%,33.5%,58.8%,71%,39.3%
O=C1Nc2ccccc2/C1=C/c1ccc(COCC2CO2)n1-c1ccc(O)cc1 (configuration not stated),91.4%,106%,103%,96.2%,84.6%,99.2%,108%,17.8%
CC(=O)c1nnn(-c2c(C(=O)n3nc(C)cc3C)sc(=S)n2-c2ccccc2)c1C,113%,92.2%,108%,112%,89.2%,104%,114%,104%
Cc1cccc(/C=C/C(=O)Nc2ncc(Cc3cccc(C)c3)s2)c1,32.7%,66.6%,-70.2% (active),16.8%,15.1%,23.1%,34.8%,6.43% (active)
CC[C@H](CO)Nc1ccc2ncc(C#Cc3cncc(C(=O)Nc4ccc(CN5CCN(C)CC5)c(C(F)(F)F)c4)c3)n2n1,-69.5% (active),-97.4% (active),-91.4% (active),-50.8% (active),-73.1% (active),-94.3% (active),-59.4% (active),-61.9% (active)
Cc1ccc(-c2cc3nc(C(Cl)Cl)nc(-c4cccs4)n3n2)cc1,87.8%,97.8%,77.6%,52.5%,59.8%,63.5%,54.1%,27.1%
c1ccc(C(c2nc3ncncc3[nH]2)N2CSc3nc4ccccc4n3C2)cc1 (configuration not stated),110%,102%,105%,98%,94.9%,114%,107%,94.4%
CC1=NC2=NN3C(=NN2C(c2ccccc2)=C1)N=NC(c1ccc(Br)cc1)=C3c1ccc(Br)cc1,108%,115%,110%,96.6%,94.4%,117%,112%,104%
